# A selection: hits, their analogues and other compounds. The true share with any hit is near 3.6%.
# Nrf2 ARE act – qHTS of Nrf2 Activators; AREc32 ARE-luciferase reporter (MCF7-derived line), luminescence, 24 h; Potency, µM (doses to about 46.1 µM), for the others: at the top dose activation, usual class: activators; 410,000 tested, 0.31% active; AID 624171, 2012; further: % of control where 0% means no effect; nearly all actives have a fitted effect of over 65% in size
#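 Each well held 1000 AREc32 cells, which were incubated with compound for 24 hr at 37 deg C after overnight attachment, and ARE reporter activity was quantified by firefly luciferase luminescence.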
# A549 viability – Nrf2 qHTS screen for inhibitors: counterscreen for cytotoxicity; A549 ARE-Fluc cells, CellTiter-Fluor viability, 18-24 h; Potency, µM (series often up to 46 µM), for inactives: at the highest dose activity change, negative = cytotoxicity, usual class: inhibitors; 390,000 tested, 0.16% active; further: on the % scale 0 is the no-effect control and ±100 the full control effect
#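 Cytotoxicity counterscreen: CellTiter-Fluor fluorescence was measured in A549 ARE_Fluc cells after 18-24 h of compound exposure in a concentration series. The subsequent BugLite luminescent read reports ARE-luciferase activity.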
# TGFb inhibitor – qHTS for Inhibitors of TGF-b. 410,000 tested, 1.2% active. HepG2 CAGA-GFP TGF-b/SMAD3 reporter, GFP fluorescence, 18 h; TGF-beta stimulated, 500 pg/mL final. Potency, µM (titrated, usually from 46.1 µM), for inactives: at the top dose activity, negative = inhibition, hits mostly inhibitors; further: on the % scale 0 is the no-effect control and ±100 the full control effect; nearly all actives have a fitted effect of over 65% in size
#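 HEPG2 CAGA-GFP reporter cells (1000/well, DMEM with 1% FBS) received compounds, then recombinant TGF-beta at 500 pg/mL final for 18 hours at 37 degrees C. Per-cell GFP summed per well was normalised to unstimulated and stimulated DMSO controls before curve fitting.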
# Nrf2 inh – Nrf2 qHTS screen for inhibitors; 360,000 tested, 2.1% active; A549 ARE-Fluc reporter, luciferase luminescence, 18-24 h; AID 504444, 2011; Potency, µM (series often up to 46 µM), for the others: top-dose activity change, negative = inhibition, most hits filed as inhibitors; further: on the % scale 0 is the no-effect control and ±100 the full control effect; nearly all actives have a fitted effect of over 60% in size
#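 A549 ARE_Fluc cells (5000/well, 5% FBS OPTI-MEM) pre-incubated 2 h, then treated with compounds 18-24 h at 37C/5% CO2 in concentration-response. CellTiter-Fluor viability read first; BugLite luciferase luminescence after 15 min at room temperature gives Nrf2 activity.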
# HepG2 tox – qHTS for Inhibitors of TGF-b: Cytotox Counterscreen. Potency, µM (series often up to 46.1 µM), inactives show top-dose activity change, negative = cytotoxicity, usual class: cytotoxic. HepG2 CAGA-GFP viability, ATP luminescence, 18 h. 410,000 tested, 0.76% active
#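 CellTiter-Glo luminescence gave cytotoxicity after 18 hours at 37 degrees C. The cells were HepG2 CAGA-GFP in 1% FBS DMEM, stimulated with 500 pg/mL TGF-beta after compound addition. %Activity was normalised to no-cell wells (complete cell-killing) and DMSO (no toxicity), and curves were fitted and classified.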
# * hit, by the source's call; u = inconclusive; x = no result given; [ ] = dose if it differs, or a comment. The call rests on the fitted dose curve; in most records, active means well fitted curve in the direction sought with a large enough effect; inconclusive means small, poorly fitted or top-dose-only effect, or another doubt; inactive means no such curve, though single readings can be large; an effect the other way counts as inactive or inconclusive. Potency means the concentration at half of the fitted maximal effect.
SMILES,Nrf2 ARE act,A549 viability,TGFb inhibitor,Nrf2 inh,HepG2 tox
Nc1[nH]n(-c2ccccc2)c(=O)c1N=Nc1ccccc1[N+](=O)[O-],5.9%,-6.8%,-4.9%,16.3%,-12.2%
CCOC(=O)c1sc2nc(C)nc(NCc3ccccc3OC)c2c1C,-0.3%,-11.1%,0.0%,20.6µM*,1.2%
COc1ccccc1N(CC(=O)NC1CC2CCC1C2)S(=O)(=O)c1ccc(C)cc1 (configuration not stated),0.7%,-18.4%,0.0%,18.4µM*,-27.1%
COc1ccc(-n2c(=S)[nH]c3cc(C(=O)Nc4ccc(C)c(F)c4)ccc3c2=O)c(OC)c1,0.6%,-9.7%,-19.2%,23.1µM*,-8.2%
COC(=O)c1cc(CSc2nnc(-c3ccccc3)c(-c3ccccc3)n2)oc1C,1.6%,-13.5%,u,20.6µM*,1.4%
C=C1CC(COc2cc(=O)oc3ccccc23)(c2ccccc2)OC1=O (configuration not stated),u,-11.5%,5.01µM*,u,6.31µM*
O=C(Nc1sc2c(c1C(=O)O)CCCCC2)c1ccccc1,3.9%,-11.3%,2.0%,u,-37.1%
CCOc1ccc(C(=O)C(CCC(CN(C)C)C(=O)c2ccc(OCC)cc2)CN(C)C)cc1 (configuration not stated),u,u,5.01µM*,u,2.82µM*
COc1ccc(C(=O)CC(Nc2ccc([N+](=O)[O-])cc2)c2ccc(Cl)cc2)cc1 (configuration not stated),0.7%,u,u,6.51µM*,-8.7%
O=[N+]([O-])c1cccc(-c2ccc(/C=N/n3c(-c4ccccc4)n[nH]c3=S)o2)c1,28.3%,1.7%,3.3%,9.1%,7.9%
Cc1ccc2cc(CCNS(=O)(=O)c3ccc(Br)cc3)c(=O)[nH]c2c1C,1.9%,-22.6%,4.1%,23.1µM*,-11.5%
C=CCC[C@H](Cc1ccc(F)cc1)C(=O)OC[C@H](Cc1c[nH]c2ccccc12)NC(=O)[C@H](CC=C)CC(=O)N(CCO)Cc1ccccc1,-4.3%,u,u,u,-26.5%
CCOC(=O)N1CCN(C(=S)NC(=O)c2cc(Br)ccc2Cl)CC1,0.0%,-14.7%,-8.4%,u,-2.0%
CCCOc1ccc(C(=O)Nc2ccc(S(=O)(=O)NC3=NCCCCC3)cc2)cc1,1.9%,-8.5%,0.0%,18.4µM*,0.316µM*
O=S(=O)(c1cccs1)N1CCN(c2ccnc3cc(Cl)ccc23)CC1,0.1%,u,u,u,-15.4%
COc1cc(C(=O)Nc2sc(C)c(C)c2C(=O)O)cc(OC)c1OC,7.3%,0.1%,-10.7%,-25.5%,-3.6%
CCOC(=O)c1ccc(NC(=O)CC2NCCNC2=O)cc1 (configuration not stated),3.8%,-6.0%,-0.3%,10.2%,4.7%
O=C(NCCc1ccccc1)c1ccc2c(c1)OCCCO2,-1.9%,-0.8%,12.1%,2.06µM*,-27.9%
CN1CCN(C(=O)c2ccc(-c3ccccc3)cc2)CC1,3.7%,1.5%,-1.3%,4.3%,-2.0%
COC(=O)c1ccc(-n2c(C)cc(C(=O)CSc3cccc[n+]3[O-])c2C)cc1,3.3%,-4.6%,-6.7%,-12.9%,-1.0%
Nc1nc(SCC(=O)Nc2ccc3c(c2)OCO3)n[nH]1,0.0%,2.7%,-1.5%,4.0%,10µM*
Cc1ccccc1-n1nc2c(c1NC(=O)COc1ccc(Cl)cc1)CS(=O)C2 (configuration not stated),-0.4%,1.2%,u,2.7%,-39.5%

# Screens deposited in PubChem by National Center for Advancing Translational Sciences (NCATS).
